# In PubChem BioAssay (NCATS):
# Records with an inconclusive call do not appear. Entries that show only a call come without a potency. Activity calls are given as the source filed them. Calls follow the shape of the dose curve; as a rule, active = well fitted cell-killing curve with a large enough effect; inconclusive = small, poorly fitted or top-dose-only effect, or effect the other way; inactive = no such curve, though single readings can be large or run the other way.
# Columns and labels:
# [1] = Viability qHTS for spleen associated tyrosine kinase inhibitor (SYKi) naive MV4-11 cells (AID 1963823); settings: MV4-11 AML viability, CellTiter-Glo luminescence, 72 h; series mostly up to 45 µM; also: nearly all actives have a fitted effect of over 40% in size
# Summary of the method: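 CellTiter-Glo luminescence, 10 min room-temperature incubation, gave viability. Cells: naive MV4-11 (500/well), treated 72 hr at 37 C, 5% CO2.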
# [2] = Viability qHTS for spleen associated tyrosine kinase inhibitor (SYKi) drug resistant MV4-11 cells (AID 1963824); settings: SYKi-resistant MV4-11 viability, CellTiter-Glo, 72 h; series mostly up to 45 µM; also: nearly all actives have a fitted effect of over 35% in size
# Summary of the method: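 SYK inhibitor-resistant MV4-11 AML cells, 500 per well, added to predispensed compounds and incubated 72 hr at 37 C, 5% CO2. Viability measured by CellTiter-Glo luminescence after 10 min at room temperature.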
# Potency is read from the fitted curve at half-maximal effect.
Structure (SMILES),Potency [1],Potency [2],viability (% of control) [1],"viability, % of control [2]"
COc1ccc(CC(NC(C)=O)C(=O)O)cc1 (stereo not drawn),inactive,inactive,,
C[C@@H]1O[C@@H](O[C@H]2[C@H](OC(=O)[C@]34CCC(C)(C)C[C@H]3C3=CCC5[C@@]6(C)CC[C@H](O[C@@H]7O[C@H](CO[C@@H]8OC[C@H](O)[C@H](O)[C@H]8O[C@@H]8OC[C@@H](O)[C@H](O)[C@H]8O)[C@@H](O)[C@H](O)[C@H]7O)C(C)(C)C6CC[C@@]5(C)[C@]3(C)C[C@H]4O)O[C@H](CO)[C@@H](O)[C@@H]2O)[C@H](O[C@@H]2O[C@H](CO)[C@@H](O)[C@H](O)[C@H]2O)[C@H](O)[C@H]1O[C@@H]1OC[C@@H](O)[C@H](O[C@@H]2OC[C@@H](O)[C@H](O)[C@H]2O)[C@H]1O (stereo partly drawn),,,93.4% [at 4.97 µM] (inactive),88.9% [at 4.97 µM] (inactive)
Cc1cc(CN)cc(C)c1NC(=O)c1ccc(-c2cc(Cl)ccc2Cl)o1,6.51 µM (active),9.2 µM (active),,
COc1cc(/C=C/C(=O)OC2CC(OC(C)=O)C(OC(C)=O)C3C2CCC2C(=O)OC(c4ccoc4)CC23C)ccc1O[C@@H]1O[C@H](CO)[C@@H](O)[C@H](O)[C@H]1O (stereo partly drawn),inactive,inactive,,
